About 380 (27%) of roughly 1,400 compounds were called active. Some of the results follow. A number with no mark means an inactive call.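 How the source made its calls: active means mean inhibition above 50% across duplicate retests at 10 µM; inactive means the rest.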
Assay: yeast NALP1 reporter signal suppression – S. cerevisiae, luminescence, single concentration, NALP1 inhibitor project, confirmation (AID 488841);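 further: plate controls were DMSO in galactose medium for no effect and cells in plain SD medium for full effect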
Settings: S. cerevisiae NALP1/ASC/Caspase-1 reporter, beta-gal luminescence; at 10 µM; hits give high values

Row | Compound | inhibition
1 | CN1CCN(C2=C(Cl)C(=O)N(CCc3ccccc3)C2=O)CC1 | 46.6%
2 | CCN(C(=O)COC(=O)c1cccnc1Nc1cccc(C(F)(F)F)c1)C1CCS(=O)(=O)C1 (stereo not drawn) | 45.4%
3 | CN(C)/C=N/n1cnc2ccccc2c1=O | 23.6%
4 | CS(=O)(=O)c1nc(-c2ccco2)cc(C(F)(F)F)n1 | 81.3% (active)
5 | CC1=C(C)/C(=N\OS(=O)(=O)c2ccc(C)cc2)C=CC1=O | 79.5% (active)
6 | CCOC(=O)C(=O)C1=C(N2CCOCC2)/C(=C\c2ccc(F)cc2)CC1 | 33.4%
7 | C=C(C)C1Cc2c(C)nn(-c3ccccn3)c2C1 (stereo not drawn) | 2.3%
8 | CC(C)CC(=O)N1CCN(c2ccc([N+](=O)[O-])cc2Cl)CC1 | 37.5%
9 | Cc1ccc(CN(C(=O)CNC(=O)c2cccs2)C(C(=O)NCC2CCCO2)c2ccccc2)cc1 (stereo not drawn) | 20.4%
10 | COCCNC(=O)c1ccc(C)c(S(=O)(=O)Nc2ccc(C)cc2)c1 | 32.9%
11 | Cc1cc2ccccc2n1CCNCc1c(C(=O)N2CCOCC2)nc2ccccn12 | 28.2%
12 | Cc1c([N+](=O)[O-])c(C(=O)Nc2ccc3c(c2)OCCO3)nn1C | 27.4%
13 | O=S(=O)(Nc1ccc(Oc2ncccn2)c(Cl)c1)c1ccc(F)cc1 | 23%
14 | Cc1nc2nc3c(cn2n1)C(=O)CCC3 | 6.55%
15 | CC(C)(C)c1ccc(/C=C/C(=O)c2ccc(NC3=NCCCS3)cc2)cc1 | 43.9%
16 | CCCCOc1ccc(CSC2=NCCN2)cc1[N+](=O)[O-] | 43.9%
17 | c1ccc2c(Nc3nc(N4CCOCC4)c4ccccc4n3)cccc2c1 | 93.2% (active)
18 | CCC(C(=O)NCc1ccco1)N(C(=O)CNS(=O)(=O)c1ccccc1)c1ccc(OC)cc1 (stereo not drawn) | 23.4%
19 | c1ccc(CC2CCN(c3nnnn3-c3ccccc3)CC2)cc1 | 26.4%
20 | Oc1c(I)cc(Cl)c2cccnc12 | 56.2% (active)
21 | Cc1nc2c(=O)n(C)c(=O)n(C)c2nc1Cl | 36.3%
22 | CCCCSc1nnc(CCNC(=O)OC(C)(C)C)o1 | 42.2%
23 | CCSc1ncc(/C=N/Nc2ccccc2)n1C | 68.9% (active)
24 | CC(C)c1ccc(CN2CCN(C(=O)CCl)CC2)cc1 | 39.5%
25 | Nc1[nH]ncc1N=Nc1ccc(Cl)cc1 | 56.7% (active)
26 | O=C(COC(=O)c1cccs1)Nc1nc(-c2ccccc2)cs1 | 34%

Row | Compound | inhibition
27 | CCCCC(=O)Nc1ccc(C(=O)NNC(=S)NC(=O)c2ccco2)cc1 | 42.2%
28 | CCN1CCN(C(=S)Nc2ccc(Cl)c(Cl)c2)CC1 | 37%
29 | CC(C)(C)c1ccc(COn2c(=O)c(-c3ccco3)[n+]([O-])c3ccccc32)cc1 | 12.9%
30 | OC(CNCCc1ccc(C(F)(F)F)cc1)COc1cccc2ccccc12 (stereo not drawn) | 65.5% (active)
31 | O=C(c1cc(-c2ccc(O)cc2)on1)N1CCc2ccccc2C1 | 56.5% (active)
32 | CCOc1ccccc1C1CC(=O)NC(SCC(=O)Nc2nccs2)=C1C#N (stereo not drawn) | 10.4%
33 | Cc1cccc(N2Cc3ccccc3C2=NC(=O)c2ccc(Cl)nc2)c1 | 26.5%
34 | CCOC(=O)c1c(-c2ccccc2)nc2ccccn12 | 99.4% (active)
35 | c1ccc(-c2noc(-c3ccccc3-c3ccccc3)n2)cc1 | 23.8%
36 | CC(/C=N/NC(=O)c1c(Br)cnn1C)=C\c1ccccc1 | 54.4% (active)
37 | COc1ccc2cc(C(C)c3nc4ccccc4c(=O)n3N)ccc2c1 (stereo not drawn) | 53.1% (active)
38 | CCOc1oc(-c2ccc(OC)cc2)nc1C(F)(F)F | 24.1%
39 | COc1ccc(CCN(C)C2CC(=O)N(c3ccccc3)C2=O)cc1OC (stereo not drawn) | 45%
40 | COC(=O)Nc1nc(C)c(C(=O)c2ccccc2)s1 | 44.9%
41 | CCOc1ccc(NC2=C(OC)C(=O)c3ccccc3C2=O)cc1 | 39.5%
42 | Cc1[nH][nH]c(=O)c1C(c1c(C)[nH][nH]c1=O)c1cn(Cc2ccc(Cl)c(Cl)c2)c2ccccc12 | 35.5%
43 | O=[N+]([O-])c1ccc2cn(-c3ccccc3)nc2c1 | 40.4%
44 | C/C(=N\Nc1nc2c(s1)CCCC2)c1ccccc1 | 29.5%
45 | Nc1nc(NCc2ccco2)nc(N2CCCCCC2)c1[N+](=O)[O-] | 62.6% (active)
46 | O=[N+]([O-])c1ccc(N2CCCCC2)cc1 | 32.1%
47 | O=C(CSc1nc(-c2ccccc2)cs1)Nc1cccc([N+](=O)[O-])c1 | 47.1%
48 | Brc1cccc(OCCCCN2CCCCC2)c1 | 29.7%
49 | O=C1c2ccccc2C(=O)c2cc(NC(=O)C3CC3)ccc21 | 44%
50 | CCCCN(C)C(=O)c1nc2ccccn2c1CNCCCn1ncc2ccccc21 | 16.4%
51 | O=C1c2ccccc2-c2cccc(NS(=O)(=O)c3ccc(C(F)(F)F)cc3)c21 | 23.4%
52 | O=C(NC1=NCCS1)c1ccc(Cl)s1 | 42.9%

Row | Compound | inhibition
53 | Cc1ccc2c(Cl)c(C)c(N3CCCCC3)nc2n1 | 55.4% (active)
54 | NC(=O)C1(N2CCCCC2)CCN(Cc2nc(-c3cccs3)no2)CC1 | 37.5%
55 | CN(C)CCNC(=O)COc1ccc(Cl)cc1Cl | 25.2%
56 | CCOc1ccc(C(=O)C(CCC(CN(C)C)C(=O)c2ccc(OCC)cc2)CN(C)C)cc1 (stereo not drawn) | 73% (active)
57 | COc1ccc(NC(=S)N(C(C)C)C2CCN(C(C)C)CC2)cc1Cl | 21.6%
58 | Cc1nc(NC(=O)CCc2ccccc2)ccc1Br | 64% (active)
59 | COc1ccc(N2CCN(CCNC(=O)Nc3ccc(Cl)cc3)CC2)cc1 | 22.3%
60 | CC1CCCC(NC(=O)C2CCN(S(=O)(=O)N3CCCCC3)CC2)C1C (stereo not drawn) | 26.3%
61 | COc1ccc(C(CCNCc2ccccc2F)c2ccc(F)cc2)cc1 (stereo not drawn) | 48.2%
62 | Cc1ccc(N2C(=O)c3ccc(C(=O)O)cc3C2=O)cc1C | 28.4%
63 | COc1ccc(C(C)C)cc1S(=O)(=O)n1cnc(C)c1 | 18.5%
64 | O=[N+]([O-])c1cccc(CNc2ccc3c(c2)CCC3)c1 | 52.9% (active)
65 | O=C(Nc1cccc(-c2nc3ncccc3o2)c1)c1cc2ccccc2o1 | 46.4%
66 | CC1(O)N(Cc2ccccc2)C(=O)OC12CCCCC2 (stereo not drawn) | 29.2%
67 | CC1CCCC/C1=N\Nc1ccc(S(N)(=O)=O)cc1[N+](=O)[O-] (stereo not drawn) | 30.3%
68 | COc1ccc(/C=C2\SC(N3CCc4ccccc4C3)=NC2=O)cc1 | 69.8% (active)
69 | CCOC(=O)N1CCC(=NNS(=O)(=O)c2cccc([N+](=O)[O-])c2)CC1 | 24%
70 | CCCCNc1nc2ccccc2[nH]1 | 20.4%
71 | CC(C)(CN1CCN(Cc2ccccc2)CC1)NS(=O)(=O)c1ccc(Cl)cc1 | 42.2%
72 | COc1ccc(NCc2ccc([N+](=O)[O-])s2)cc1 | 14.8%
73 | CN(C)CCCN(C(=O)c1ccc2c(c1)CCCC2)c1nc2ccc(F)cc2s1 | 64.8% (active)
74 | O=C(CCNc1n[nH]c(=O)[nH]c1=O)N/N=C/c1ccc(C(F)(F)F)cc1 | 26.9%
75 | CCOC(=O)c1cc(-c2ccccc2)n(CCC(=O)N2CCN(c3ccccn3)CC2)c1C | 39.2%
76 | O=C1/C(=C/c2ccco2)Cc2ccccc21 | 38.1%
77 | O=[N+]([O-])c1cc2oc3c(c2c(C=NCc2ccccc2)c1O)CCCC3 | 34.6%
78 | CCN(C(=O)[C@@H]1CCCN1C(=O)c1cccs1)c1nc2cc(Cl)ccc2s1 | 46.8%

Row | Compound | inhibition
79 | CCN1CCN(Cc2cccc(Oc3ccccc3)c2)CC1 | 34.3%
80 | O=C1CSC(=S)N1c1ccc(O)cc1 | 95.2% (active)
81 | CC(C)c1ccc(-c2c(C#N)c(N)nc3c2CCCCC3)cc1 | 23.8%
82 | O=[N+]([O-])c1ccc(/C=N/NS(=O)(=O)c2ccc(Cl)cc2)o1 | 36.3%
83 | COc1ccc(S(=O)(=O)N2CCOC2CNC(=O)C(=O)NCCCN2CCOCC2)cc1C (stereo not drawn) | 36.4%
84 | Cc1cc(N2CCOCC2)n2ncc(-c3ccccc3)c2n1 | 46.7%
85 | Cc1cccc2sc(N(CCCN(C)C)C(=O)c3sc4ccccc4c3Cl)nc12 | 35.9%
86 | O=C(NC(Nc1nc2ccc([N+](=O)[O-])cc2s1)(C(F)(F)F)C(F)(F)F)c1ccccc1Cl | 99.5% (active)
87 | CCCN1CCN(CCCNC(=O)CCNC(=O)Cn2ccc3ccccc3c2=O)CC1 | 35.5%
88 | CCC(=O)c1ccc(OCC(O)CN2CCN(c3cccc(C(F)(F)F)c3)CC2)cc1 (stereo not drawn) | 49.5%
89 | C(=C\c1nc(N2CCCC2)c2ccccc2n1)/c1ccccc1 | 78.1% (active)
90 | CCOC(=O)COc1ccccc1/C=C\[N+](=O)[O-] | 101% (active)
91 | CC(C)(C)c1nnc(N/N=C/c2cc(Br)ccc2O)n(N)c1=O | 53.5% (active)
92 | COCCn1c(SCC(=O)NC(=O)NC(C)(C)C)nc2ccccc21 | 27.5%
93 | O=[N+]([O-])c1ccc(O)c2ncccc12 | 93.5% (active)
94 | Cc1sc2nc(SCC(=O)NCc3ccco3)n(Cc3ccccc3)c(=O)c2c1C | 24.6%
95 | COC(=O)C1(C(C[N+](=O)[O-])c2ccc(C)cc2)C(=O)NCC1c1ccco1 (stereo not drawn) | 29.4%
96 | O=C(CON=C1c2ccccc2-c2ccccc21)NC12CC3CC(CC(C3)C1)C2 | 30.6%
97 | NC(=NCCc1ccc(Cl)cc1)NS(=O)(=O)c1ccc(F)cc1 | 23.1%
98 | CCN(CC)C1CC(=O)N(c2cccc(C)c2)C1=O (stereo not drawn) | 57.5% (active)
99 | O=C(c1ccc2c(Cl)c3c(nc2c1)CCCC3)N1CCN(c2ccc(F)cc2)CC1 | 64.8% (active)
100 | NS(=O)(=O)c1ccc(NC(=O)COC(=O)c2cn(-c3ccccc3)nc2-c2ccc(F)cc2)cc1 | 18.7%
101 | COc1ccccc1NC(=O)c1ccc(C)s1 | 38.7%
102 | CCn1ncc([N+](=O)[O-])c1C(=O)Nc1ccc(C(=O)N2CCCCC2)cc1 | 32.5%
103 | CN(Cc1ccccc1)c1ncnc2c1cnn2-c1ccccc1 | 49.5%

— PubChem BioAssay AID488841 (Sanford-Burnham Center for Chemical Genomics, 2010)
